# Only a selection was taken, and hits are over-represented in it overall.
# Algae TAG accum: increases triacylglycerol in Chlamydomonas reinhardtii; Chlamydomonas reinhardtii TAG, Nile Red fluorescence, 72 h; calls only at 10 µM (by protocol); actives 0.84% (n = 44,000); call rule not given here;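 further: hits raise Nile Red signal meaning more stored TAG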
# * marks the source's active call; other numbers are inactive results; i = inactive; + = active, no number.
SMILES,Algae TAG accum
O=C(Nc1ccc2c(c1)OCO2)c1c(F)c(F)c(F)c(F)c1F,+
C/C(=C\c1ccccc1)CN1CCOCC1,i
Cc1cc(F)c(F)c(C(=O)N2CCCC2)c1Cl,i
COc1cc2c(cc1OC)C(c1cc3c(cc1[N+](=O)[O-])OCO3)N(C(C)=O)CC2 (stereo not given),i
COc1ccc(N2CCN(Cc3cc(OC)cc(OC)c3)CC2)cc1,i
Cc1cc(C)c(NC(=O)COc2ccccc2[N+](=O)[O-])c(C)c1,+
c1cc2c(cc1CN1CCCCC1)OCO2,i
C=C(C)CN(CC)C1CCN(Cc2ccccc2)CC1,i
CCN(CC)c1cc(C)nc(N)n1,+
CCOc1cccc(C(=O)Nc2ccc(C)cc2)c1,i
Cc1cc(Cl)cc(C)c1OCCn1ccnc1,+
Cc1ccc(C(=O)Nc2ccc(Cl)cc2C)cc1C,+
O=C(Nc1ccc(NS(=O)(=O)c2ccccc2)cc1)c1ccccc1,i
COc1ccc(-c2nnn(CC(=O)Nc3ccccc3Cl)n2)cc1,i
COc1ccccc1N1CCN(C2CCN(Cc3cccc(C)c3)CC2)CC1,+
CCc1ccc(NC(=O)CSc2nc3ccc([N+](=O)[O-])cc3[nH]2)cc1,i
O=C(Nc1ccc(Cl)cc1F)c1ccc(C(=O)Nc2ccc(Cl)cc2F)cc1,i
c1cc(CN2CCOCC2)cs1,i
COc1cc(CN2CCN(C/C=C/c3ccccc3)CC2)cc(OC)c1OC,i
CN1CCN(CCCOc2ccc(Cl)cc2C(C)(C)C)CC1,i
O=C(Nc1ccccc1C(=O)Nc1ccc([N+](=O)[O-])cc1)c1ccccc1,i
Cc1ccc(OCc2nnc(SCC(=O)Nc3ccccc3F)n2-c2ccccc2)cc1C,i
Cc1ccc2nc(NC(=O)NC3CCCCC3)sc2c1,i
CCN(CC)CCn1c(=N)n(CC(O)COc2ccc(Cl)cc2)c2ccccc21 (stereo not given),i
COc1ccc(CN2CCCCCC2)cc1OC,i
SMILES,Algae TAG accum
NS(=O)(=O)c1ccc(NS(=O)(=O)c2ccc(NC(=O)Nc3ccccc3)cc2)cc1,i
C=CCc1cc(Cl)ccc1OCCN1CCN(C)CC1,+
Clc1ccc(Cl)c(OCCCCN2CCNCC2)c1,+
O=[N+]([O-])c1ccc(CNC2CCCc3ccccc32)cc1 (stereo not given),i
Cc1cc(C)c(-n2cnnn2)c(C)c1,i
COc1cc(OC)c(OC)cc1CN1CCN(c2cc(C)ccc2C)CC1,i
COc1ccc(Cl)cc1NS(=O)(=O)c1cc(Cl)ccc1OC,i
CCN(CC)C(=O)C1CCCN(Cc2ccc(C)cc2)C1 (stereo not given),i
O=C(O)c1ccc(NC(=O)c2ccc([N+](=O)[O-])cc2)cc1,i
C1=CC2CC1CC2CN1CCN(Cc2ccncc2)CC1 (stereo not given),i
CC(C)(Oc1ccc(Cl)cc1)C(=O)Nc1ccccc1Br,i
COc1cccc(N2CCN(Cc3ccsc3)CC2)c1,+
Cc1noc(NS(=O)(=O)c2ccc(NC(=O)COc3ccc(C(C)C)cc3)cc2)c1C,i
C(#CC12CC3CC(CC(C3)C1)C2)CN1CCOCC1,+
CC1CCCC(N2CCN(Cc3ccccc3)CC2)C1 (stereo not given),+
COc1ccc(OC)c(CN2CCN(Cc3ccc(OC)c(OC)c3)CC2)c1,i
Cc1c(C(=O)Nc2ccc(F)c(Cl)c2)cccc1[N+](=O)[O-],i
COc1ccc(C(=O)Nc2cccc(C)c2)cc1Br,i
Cc1ccccc1C(=O)Nc1ccccc1C(=O)NCc1ccccc1,i
CC(NC(=O)C1CCN(S(=O)(=O)c2ccc(Br)cc2)CC1)c1ccccc1 (stereo not given),i
c1ccc(N2CCN(Cc3ccsc3)CC2)nc1,i
CN1CCC(N(C)Cc2cccc([N+](=O)[O-])c2)CC1,i
C=CCc1cccc(C)c1OCCCN1CCN(C)CC1,+
Oc1ccc(Br)cc1CN1CCC(N2CCOCC2)CC1,+
CCOc1cc(CN2CCN(c3ccc(F)cc3)CC2)ccc1OC,i
SMILES,Algae TAG accum
CCC(C)c1ccc(OCCCCN2CCN(C)CC2)cc1 (stereo not given),i
Cc1ccc(NC(=O)Cc2ccc(Br)cc2)cc1,i
CCN1CCN(Cc2ccc(N(CC)CC)cc2)CC1,+
CCOC(=O)N1CCN(C(=O)Nc2ccc3nsnc3c2)CC1,i
c1ccc(-c2ccccc2OCCCN2CCOCC2)cc1,i
OC(COc1ccc(Br)cc1)CN1CCOCC1 (stereo not given),i
COc1ccc(CN2CCN(Cc3ccc(OC)c(OC)c3)CC2)cc1,i
CC1CCc2c(sc(NC(=O)c3c(F)c(F)c(F)c(F)c3F)c2C#N)C1 (stereo not given),i
Cc1c(NC(=O)c2ccccc2-c2ccccc2C(=O)O)c(=O)n(-c2ccccc2)n1C,i
CCOc1ccc(C(O)=C2C(=O)C(=O)N(CCOC)C2c2cccc([N+](=O)[O-])c2)cc1 (stereo not given),i
O=S(=O)(c1ccc(F)cc1)N1CCCN(S(=O)(=O)c2ccc(F)cc2)CC1,i
COc1ccc(CN2CCCC(O)C2)cc1C (stereo not given),i
COc1ccc(N2CCN(Cc3cccs3)CC2)cc1,i
O=C(Nc1ncccn1)c1ccc([N+](=O)[O-])cc1,i
O=C(Nc1ccc(F)cc1)c1cccc(Cl)c1Cl,i
O=C(C1COc2ccccc2O1)N1CCN(Cc2ccccc2)CC1 (stereo not given),+
Cc1ccc(CCSc2ccccc2)cn1,i
CN1CCN(CCCCOc2ccc(C(=O)c3ccccc3)cc2)CC1,i
CC(=O)c1ccc(NC(=O)c2cc(S(=O)(=O)N3CCCC3)c(Cl)cc2Cl)cc1,i
O=[N+]([O-])c1ccccc1CN1CCN(CC2CC=CCC2)CC1 (stereo not given),i
O=C(Nc1cccc2c1CCCC2)C(Cl)Cl,i
Cc1ccc(C(=O)NC2c3ccccc3Oc3ccccc32)cc1,i
Cc1ccc(C(C)C)c(OCCCSc2ncccn2)c1,i
O=C(c1ccc(Cl)c(Cl)c1)N1CCN(c2ccc(F)cc2[N+](=O)[O-])CC1,i
COc1ccc([N+](=O)[O-])cc1NS(=O)(=O)c1ccc(NC(C)=O)cc1,i
SMILES,Algae TAG accum
Cc1cccc(C(=O)Nc2ccc(NC(=O)c3ccc(C)c([N+](=O)[O-])c3)cc2)c1,i
c1ccc(N2CCN(CC3CCCCC3)CC2)cc1,+
O=C(CSc1nnnn1-c1ccc(Cl)cc1)Nc1ccc(Cl)cc1Cl,i
O=C(Nc1ccccc1C(=O)NCc1cccnc1)c1ccc(Br)cc1,i
COc1ccccc1NS(=O)(=O)c1cc(-c2n[nH]c(=O)c3ccccc23)ccc1C,i
O=C(NCCc1ccccc1)C1CCN(Cc2ccccc2Cl)CC1,i
COc1ccccc1NC(=O)C(=O)NCc1ccc(F)cc1,i
COc1cc(/C=C(\C#N)c2nc3ccccc3[nH]2)ccc1OCC(=O)O,i
Cc1ccc(C)c(N2CCN(CC3CC4C=CC3C4)CC2)c1 (stereo not given),+
CCN(CC)CC#CC(C)(O)C(C)(C)C (stereo not given),i
CCN1CCC(N2CCCC(C(=O)N(CC)CC)C2)CC1 (stereo not given),i
O=C(NCCCO)NC1CCCCC1,i
C(=C\c1ccccc1)/CN1CCN(C2CCN(CCc3ccccc3)CC2)CC1,i
COc1ccc(Cl)cc1-n1c(C)cc(C=O)c1C,i
Cc1cc(N2CCCCC2)nc(N)n1,i

# From PubChem
